Data: the supplement of paper PMC6555819

Each sequence was assayed on LXRa:RXRa (NR concentration 270 nM, RXRa partner concentration 90 nM) (assay: PBM binding z-score (relative to random genomic background probes); higher = stronger binding; sequences stand for … in GC…GCGATTGACAGCGTAGAATGAAGG).
In short: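 Custom Agilent 4×180K protein-binding microarrays carried double-stranded probes, each with a 34-nt variable region. These regions held direct-repeat seeds, single-nucleotide variants, half-site ablations and random human genomic background sequences. Ligand-free nuclear receptor dimers were incubated on the arrays for 1 h, antibodies against each partner (one per run) detected binding, and scanned fluorescence was regression-normalized. Binding z-scores take the random background probes as reference.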

Question: CTACCAAGGTGAACAAGGTCGTTGACTACTATTC was tested. Which PBM binding z-score did it give?
Answer: 1.79

Question: Which PBM binding z-score does the source give for GCTAGCTGGTCAGTAAAAGGTCACACACCGGTCG here?
Answer: 4.47

Question: How did the PBM binding z-score turn out when AGTCAAAGTTCACTAGGTAACGTCAGATTCAGCT was run?
Answer: 4.88

Question: With CTCGAAAGGTAGGTTGAGGTGAGTATACGGATAA as the sequence, how does the PBM binding z-score read?
Answer: -0.128

Question: With TCATATAGGTAAATGCGAGGTGAAAGTCCGATCT as the sequence, how does the PBM binding z-score read?
Answer: 1.58

Question: How did the PBM binding z-score turn out when TAGCCTAGGGCATTGGGCCAGTATAGTACGCATC was run?
Answer: -0.336

Question: How did the PBM binding z-score turn out when ATCTCTAGGTAAAGTTCAGTAAAAGATCGATAGA was run?
Answer: 1.77

Question: How did the PBM binding z-score turn out when CAGCCTAGGTCAGGGCTAGTATAGGAGGAACGTT was run?
Answer: 0.697

Question: With CAGACTAGGTCAGGGCCAGTATAGGAGGAACGTT as the sequence, how does the PBM binding z-score read?
Answer: 0.664

Question: How did the PBM binding z-score turn out when CCTCGGAGGACAGAAGGTCAGAGTTGTCCGCTTT was run?
Answer: 1.59

Question: How did the PBM binding z-score turn out when CTCGAAAGGTCGGTTGAGGTGAGTATCCGGATAA was run?
Answer: 1.81

Question: Which PBM binding z-score does the source give for ATCGAAAGGTCGAGGTGAGTATAGAGAAAGGGAA here?
Answer: 3.57

Question: How did the PBM binding z-score turn out when AATACAGGGTCATCGTAGGCCAAAGTACGCACAG was run?
Answer: 6.92

Question: How did the PBM binding z-score turn out when CGTCCAAGCTCAATGCTAGGTCAGTGAAAGCATT was run?
Answer: -0.0286

Question: With ATCTCTAGGTAAAGATAGTTCAGTGACTGCAAAT as the sequence, how does the PBM binding z-score read?
Answer: 4.19

Question: TCTATTAGTTGAAGGGCAACCGGCGAGTCCGTTT was tested. Which PBM binding z-score did it give?
Answer: 1.19

Question: Which PBM binding z-score does the source give for CTCGAAACGTCGGTTGAGGTGAGTATACGGATAA here?
Answer: -0.188

Question: ACTAGCAGGCCAAGGGACACTCAAGATTAGTCCG was tested. Which PBM binding z-score did it give?
Answer: -0.514

Question: With TTACCAAGGTTAAGGTCGTTGATCCCTCTGTAGA as the sequence, how does the PBM binding z-score read?
Answer: 4.15

Question: How did the PBM binding z-score turn out when GCTGCTAGGTCAGGTTGGACAGCTAACGGGTACG was run?
Answer: 0.591

Question: How did the PBM binding z-score turn out when GCTATTCGTTGAAAGGGCAACCGAATGATTCTCG was run?
Answer: 0.488

Question: CAAACTAGGTCAAAGGTCAATGTCGAGCCAACCA was tested. Which PBM binding z-score did it give?
Answer: 7.09
